Compound activity deposited in PubChem BioAssay by several laboratories.
Only some compounds are listed: those with a hit (about 3.7% of all), similar ones and a draw of the others.
Anthrax LF prot – blocks Bacillus anthracis lethal factor protease. multiplex microsphere protease cleavage assay, LF. 360,000 tested, 0.12% active. inhibition, % at 10 µM; further: plate controls were buffer without enzyme for full effect and enzyme alone for no effect
BoNT-A LC inh2 – inhibitors of Botulinum neurotoxin A light chain protease; multiplex microsphere protease substrate cleavage, flow cytometry; inhibition, % at 10 µM; 360,000 tested, 0.17% active; further: plate controls were buffer without enzyme for full effect and enzyme alone for no effect
Bead autofluor – counter-screen for toxin protease inhibitors: compound fluorescence | compound autofluorescence counterscreen, microsphere flow cytometry; active compounds read high | fluorescence intensity (no concentration beside the values) | 360,000 tested, 3.1% active | AID 624483; in the data active means fluorescence intensity above about 16000; inconclusive means no clear call, values can overlap the other calls
MazF activator – activators of E. coli MazEF toxin-antitoxin RNase | FAM/BHQ RNA-DNA oligo cleavage fluorescence, 5 h | activation, % at 20 µM | 350,000 tested, 0.32% active; in the data active means activation above about 50%
BoNT-F LC inh – inhibitors of Botulinum neurotoxin F light chain protease; Multiplex microsphere protease cleavage assay, flow cytometry; inhibition, % at 10 µM; 360,000 tested, 0.22% active; in the data active means inhibition above about 35%, passing the limit was not always enough; inconclusive means no clear call, values can overlap the other calls; further: plate controls were buffer without enzyme for full effect and enzyme alone for no effect
* hit, by the source's call. Unless noted, no stated cut-off is given here; in the data, active means inhibition above about 30%; inconclusive means no clear call, values can overlap the other calls; inactive means below that.

Cc1ccc(OCC(O)Cn2c(=N)n(CCN3CCCCC3)c3ccccc32)cc1 (stereo unspecified) was read as Anthrax LF prot -4.1, BoNT-A LC inh2 -0.7, Bead autofluor 24505*, MazF activator 6.5 and BoNT-F LC inh -6.0.
NC(=O)c1ccsc1NC(=O)C1CCCN1S(=O)(=O)c1ccc(Cl)cc1 (stereo unspecified) was read as Anthrax LF prot -0.9, BoNT-A LC inh2 -0.2, Bead autofluor 20384*, MazF activator -0.5 and BoNT-F LC inh -0.5.
`CCOC(=O)N1CCN(c2c(-c3ccccc3)c3cc(Cl)ccc3[nH]c2=O)CC1` gave Anthrax LF prot 0.4, BoNT-A LC inh2 0.4, Bead autofluor 7826, MazF activator -0.7 and BoNT-F LC inh 9.2.
Screening O=C(O)/C(=C\c1ccc(Cl)c([N+](=O)[O-])c1)c1ccc(S(=O)(=O)N2CCCC2)s1 returned Anthrax LF prot -9.5, BoNT-A LC inh2 -3.1, Bead autofluor 8485, MazF activator -10.1 and BoNT-F LC inh -4.3.
`COC(=O)c1cc(NC(=O)c2ccccc2)c(=O)oc1/C=C/Nc1ccc(Oc2ccccc2)cc1` gave Anthrax LF prot 16.6, BoNT-A LC inh2 42.8*, Bead autofluor 97551*, MazF activator -206.0 and BoNT-F LC inh 54.0*.
COc1cc(C=O)ccc1OCCSc1ccc(C)cc1 was read as Anthrax LF prot -5.4, BoNT-A LC inh2 3.2, Bead autofluor 18295*, MazF activator -11.0 and BoNT-F LC inh 2.2.
For COc1cc(NC(=O)[C@H]2O[C@@H](n3cnc4c(N)ncnc43)[C@H](O)[C@@H]2O)cc(OC)c1OC the results were Anthrax LF prot 3.0, BoNT-A LC inh2 -0.4, Bead autofluor 4197 and BoNT-F LC inh 3.4.
For Cc1cc(C)n2nc(-c3cnn(C)c3C(F)(F)F)cc2n1 the results were Anthrax LF prot -7.2, BoNT-A LC inh2 inconclusive, Bead autofluor 19076*, MazF activator 1.1 and BoNT-F LC inh 2.7.
`CCOc1ccccc1OCCCC(=O)Nc1cc(S(=O)(=O)N2CCCCC2)ccc1C` gave Anthrax LF prot 1.2, BoNT-A LC inh2 0.0, Bead autofluor 4090, MazF activator 6.1 and BoNT-F LC inh -5.1.
Screening O=C(Nc1cccc([N+](=O)[O-])c1)Nc1ccc2c(c1)CCC2 returned Anthrax LF prot -4.3, BoNT-A LC inh2 -1.2, Bead autofluor 6226, MazF activator 84.2* and BoNT-F LC inh -0.1.
CC1CCCCC12NC(=O)N(CC(=O)N1CCN(c3ncccn3)CC1)C2=O (stereo unspecified) was read as Anthrax LF prot 5.1, BoNT-A LC inh2 -0.1, Bead autofluor 3671, MazF activator -1.3 and BoNT-F LC inh 3.9.
For N#CC(=C1C=CC(=NO)C(Cl)=C1)c1ccccc1 the results were Anthrax LF prot 2.5, BoNT-A LC inh2 -0.5, Bead autofluor 5735 and BoNT-F LC inh -5.1.
O=C(Cc1ccccc1)NCc1ccc2c(c1)OCO2 was read as Anthrax LF prot -0.9, BoNT-A LC inh2 -0.5, Bead autofluor 3417, MazF activator 4.6 and BoNT-F LC inh 1.4.
CCCOc1ccc(C(=O)N2CCN(c3ccc(NC(=O)CC)cc3Cl)CC2)cc1 was read as Anthrax LF prot 1.3, BoNT-A LC inh2 inconclusive, Bead autofluor 20982*, MazF activator 1.9 and BoNT-F LC inh -4.0.
Screening CCN1C(=O)/C(=C/C=C2\C=CN(CC)c3ccccc32)SC1=S returned Anthrax LF prot 16.3, BoNT-A LC inh2 41.1*, Bead autofluor 6742, MazF activator 12.5 and BoNT-F LC inh -8.6.
Screening CCS(CC)=NS(=O)(=O)c1ccc(NC(C)=O)cc1 returned Anthrax LF prot 0.7, BoNT-A LC inh2 1.9, Bead autofluor 4549, MazF activator 17.4 and BoNT-F LC inh 37.4*.
For CS(=O)(=O)N1CCN(c2ccc([N+](=O)[O-])c(NCCN3CCOCC3)c2)CC1 the results were Anthrax LF prot -12.9, BoNT-A LC inh2 -5.1, Bead autofluor 18351*, MazF activator 14.7 and BoNT-F LC inh -13.2.
`O=C(NCCc1ccccc1)C1Cc2c(-c3ccc4c(c3)OCO4)ccnc2O1` (stereo unspecified) gave Anthrax LF prot 1.1, BoNT-A LC inh2 -0.2, Bead autofluor 2992 and BoNT-F LC inh -8.7.
Screening Clc1ccc(-n2nnnc2-c2ccccc2)cc1 returned Anthrax LF prot 1.5, BoNT-A LC inh2 inconclusive, Bead autofluor 17854*, MazF activator 8.2 and BoNT-F LC inh -8.1.
CCCSc1nnc(C(C)C)n1N was read as Anthrax LF prot -0.7, BoNT-A LC inh2 inconclusive, Bead autofluor 22250*, MazF activator -2.3 and BoNT-F LC inh 2.9.
COc1ccc(OP(=O)(Nc2ccccc2)Nc2ccccc2)cc1 was read as Anthrax LF prot -13.3, BoNT-A LC inh2 16.0, Bead autofluor 17088*, MazF activator 5.5 and BoNT-F LC inh 14.2.
Screening CCCCn1nc(NC(=O)c2cccs2)c2cc3ccccc3nc21 returned Anthrax LF prot 1.0, BoNT-A LC inh2 3.4, Bead autofluor 21346*, MazF activator -2.6 and BoNT-F LC inh 4.3.
For CN(CCc1ccccn1)C(=O)Nc1ccc(Cl)cc1 the results were Anthrax LF prot -0.7, BoNT-A LC inh2 -1.8, Bead autofluor 17188*, MazF activator -0.6 and BoNT-F LC inh -1.4.
For CCCn1c(=O)c(F)cn(Cc2ccc(OC)c([N+](=O)[O-])c2)c1=O the results were Anthrax LF prot 1.6, BoNT-A LC inh2 2.1, Bead autofluor 21734*, MazF activator 10.4 and BoNT-F LC inh 3.3.
For O=C1CC[C@@H](C(=O)N2CSC[C@@H]2C(=O)Nc2cccc(C(F)(F)F)c2)N1 the results were Anthrax LF prot -2.7, BoNT-A LC inh2 -0.4, Bead autofluor 3554, MazF activator 3.9 and BoNT-F LC inh -9.1.
Screening Cc1cc(C(=O)NC(=S)Nc2cccc(NC(=O)C(C)C)c2)ccc1[N+](=O)[O-] returned Anthrax LF prot -1.3, BoNT-A LC inh2 -0.9, Bead autofluor 1930, MazF activator 6.7 and BoNT-F LC inh -5.6.
COc1ccccc1N1CCN(C(=O)c2ccc(CS(=O)(=O)c3ccccc3OC)o2)CC1 was read as Anthrax LF prot -0.9, BoNT-A LC inh2 -0.9, Bead autofluor 16680*, MazF activator -13.3 and BoNT-F LC inh -4.1.
`COC(=O)c1c(C(=O)OC)c2n(c1C)Cc1ccccc1C2` gave Anthrax LF prot -3.3, BoNT-A LC inh2 -0.7, Bead autofluor 22637*, MazF activator 11.3 and BoNT-F LC inh 0.4.
For COc1cccc(C2c3c(oc4ccc(Cl)cc4c3=O)C(=O)N2c2cc(C)on2)c1OC (stereo unspecified) the results were Anthrax LF prot -4.7, BoNT-A LC inh2 -1.3, Bead autofluor 16528*, MazF activator 4.2 and BoNT-F LC inh -2.4.
For O=C(O)c1cc(S(=O)(=O)N2CCCCC2)ccc1Cl the results were Anthrax LF prot 2.9, BoNT-A LC inh2 -1.4, Bead autofluor 3030, MazF activator 13.0 and BoNT-F LC inh inconclusive.
Screening CC(C)C[C@H]1CNC(=S)N1CC1CCN(CCCCc2ccccc2)CC1 returned Anthrax LF prot -7.9, BoNT-A LC inh2 -0.2, Bead autofluor 3768, MazF activator 7.6 and BoNT-F LC inh -4.5.
Screening CN1CCN(c2ccccc2NC(=O)c2cccc([N+](=O)[O-])c2)CC1 returned Anthrax LF prot -15.7, BoNT-A LC inh2 -0.1, Bead autofluor 3821, MazF activator 10.0 and BoNT-F LC inh -32.7.
